From PubChem BioAssay (Tox21)
Results filed as inconclusive are left out. Active and inactive are the calls of the source. Unless noted, calls follow the shape of the dose curve; as a rule, active = well fitted curve in the direction sought with a large enough effect in the repeat runs; inconclusive = weak or mixed curves; inactive = no such curve, though single readings can be large; an effect the other way counts as inactive or inconclusive.

Columns and labels:
[1] = qHTS assay to identify small molecule antagonists of the peroxisome proliferator-activated receptor gamma (PPARg) signaling pathway - cell viability counter screen (AID 743194); also: nearly all actives have a fitted effect of over 55% in size
Outline: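 Cytotoxicity counter screen in PPARg-bla HEK293H cells, same wells as reporter assay. Compounds plus 50 nM rosiglitazone (final) for 17 h at 37 C, then viability read by CellTiter-Glo luminescence.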

[2] = qHTS assay for small molecule agonists of the antioxidant response element (ARE) signaling pathway - cell viability counter screen (AID 743203; calls by dose curve; also: nearly all actives have a fitted effect of over 55% in size)
Outline: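 Viability counter screen: stably transfected ARE-bla HepG2 line, 16 hrs compound exposure at 37C/5% CO2, ATP-based CellTiter-Glo luminescence measured in the reporter wells.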

[3] = qHTS assay for small molecule activators of the heat shock response signaling pathway - cell viability counter screen (AID 743209); also: nearly all actives have a fitted effect of over 50% in size
Outline: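 Viability of HSE-bla HeLa cells is measured with CellTiter-Glo in the wells already used for the reporter read. Compound exposure lasts 5 h at 37 C, and luminescence is read after 30 min at room temperature.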

[4] = qHTS assay for small molecule activators of the heat shock response signaling pathway (AID 743210; active = well fitted activation curve with a large enough effect in the signal ratio in the repeat runs, with a control signal flat, not every such curve was filed as active; the % refers to the signal ratio;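 also: HeLa cells with beta-lactamase reporter driven by heat shock elements; series mostly up to about 63 µM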)
Outline: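 Beta-lactamase reporter read-out: FRET substrate fluorescence after 2.5 h at RT, following 5 h compound treatment at 37 C of HeLa cells carrying HSE-driven bla reporter; quantitative HTS format.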

[5] = qHTS assay to identify small molecule agonists of the peroxisome proliferator-activated receptor delta (PPARd) signaling pathway - cell viability counter screen (AID 743211); also: nearly all actives have a fitted effect of over 55% in size
Outline: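 Viability was measured as CellTiter-Glo luminescence (30 min, room temperature) in the same wells as the beta-lactamase readout. GeneBLAzer PPARd UAS-bla HEK293H cells received compound after 5 h plating and were incubated 17 h at 37 C.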

[6] = molecular target: Peroxisome proliferator-activated receptor delta (Homo sapiens) (UniProt Q03181); assay: qHTS assay to identify small molecule agonists of the peroxisome proliferator-activated receptor delta (PPARd) signaling pathway (AID 743212; calls by dose curve)
Outline: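 Read-out: beta-lactamase FRET fluorescence after 2 h room-temperature incubation with LiveBLAzer B/G substrate. Cells were HEK293H carrying a UAS-bla reporter for PPARd, treated at 37 C with DMSO-dissolved compounds.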

[7] = qHTS assay to identify small molecule antagonists of the peroxisome proliferator-activated receptor delta (PPARd) signaling pathway - cell viability counter screen (AID 743213); also: nearly all actives have a fitted effect of over 50% in size
Outline: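 Agonist-stimulated (L165041, 300 nM final) HEK293H PPARd UAS-bla cells are exposed to compounds for 17 h at 37 C, and ATP-based luminescence (CellTiter-Glo) from the same wells reports cytotoxicity.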

[8] = molecular target: Peroxisome proliferator-activated receptor delta (Homo sapiens) (UniProt Q03181); assay: qHTS assay to identify small molecule antagonists of the peroxisome proliferator-activated receptor delta (PPARd) signaling pathway (AID 743215; active = well fitted inhibition curve with a large enough effect in the signal ratio in the repeat runs, not every such curve was filed as active; the % refers to the signal ratio; also: series mostly up to about 62 µM)
Outline: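 Plated HEK293H PPARd-bla cells rested 5 h at 37 C and 5% CO2. Compound, then agonist L165041 at 300 nM final, was added; 17 h at 37 C followed. Substrate loading, 2 h room temperature, fluorescence measured.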

[9] = qHTS assay to identify small molecule agonists of the farnesoid-X-receptor (FXR) signaling pathway - cell viability counter screen (AID 743218); also: nearly all actives have a fitted effect of over 45% in size
Outline: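 Viability of FXR-bla HEK 293T cells is measured by ATP-based CellTiter-Glo luminescence following 16 h compound treatment at 37 C and a prior 2 h room-temperature beta-lactamase substrate step.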

[10] = qHTS assay to identify small molecule antagonists of the farnesoid-X-receptor (FXR) signaling pathway - cell viability counter screen (AID 743221; active = well fitted cell-killing curve with a large enough effect in the repeat runs, not every such curve was filed as active; also: nearly all actives have a fitted effect of over 50% in size)
Outline: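 Cytotoxicity counter screen run in the FXR-bla reporter wells: HEK 293T cells exposed to compound with 50 uM (final) chenodeoxycholic acid for 16 h, 37 C, then viability measured by CellTiter-Glo luminescence after 30 min, room temperature.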

[11] = molecular target: Vitamin D3 receptor (Homo sapiens) (UniProt P11473); assay: qHTS assay to identify small molecule agonists of the vitamin D receptor (VDR) signaling pathway (AID 743222; calls by dose curve)
Outline: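 Fluorescence from cleaved LiveBLAzer B/G FRET substrate served as readout. VDR-bla cells had been treated 16 h at 37C with test compounds in DMSO, following a 4 h settling period, and substrate was loaded for 2 h at RT.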

[12] = molecular target: Vitamin D3 receptor (Homo sapiens) (UniProt P11473); assay: qHTS assay to identify small molecule antagonists of the vitamin D receptor (VDR) signaling pathway (AID 743223; active = well fitted inhibition curve with a large enough effect in the signal ratio in the repeat runs, not every such curve was filed as active; the % refers to the signal ratio)
Outline: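 Antagonist mode: compound added to VDR-bla cells alongside agonist 1alpha,25-dihydroxyvitamin D3 (3 nM final), incubation 16 h at 37C. Read-out is LiveBLAzer FRET fluorescence, 2 h at room temperature.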

[13] = qHTS assay to identify small molecule agonists of the vitamin D receptor (VDR) signaling pathway - cell viability counter screen (AID 743224); also: series mostly up to about 63 µM; nearly all actives have a fitted effect of over 50% in size
Outline: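 Compounds were pin-transferred onto VDR-bla cells plated 4 h earlier; following 16 h incubation at 37C, cell viability was quantified by CellTiter-Glo luminescence after 30 min at room temperature.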

[14] = qHTS assay to identify small molecule that activate the aryl hydrocarbon receptor (AhR) signaling pathway - cell viability counter screen (AID 743086);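 also: HepG2 liver cells carrying the AhR DRE luciferase reporter; series mostly up to about 70 µM; nearly all actives have a fitted effect of over 45% in size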
Outline: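 HepG2-AhR-luc (HG2L7.5c1) cells, 4000/well, treated 24 h at 37 C with compound; viability measured as CellTiter-Fluor fluorescence after 30 min in the same wells as the luciferase read.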

[15] = qHTS assay for small molecule agonists of the antioxidant response element (ARE) signaling pathway (AID 743202; active = well fitted activation curve with a large enough effect in the signal ratio in the repeat runs, not every such curve was filed as active; the % refers to the signal ratio)
Outline: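 HepG2 ARE-bla reporter line, 2,000 cells/well; 5 h preincubation 37 C/5% CO2; compound (DMSO) 16 h 37 C; B/G FRET substrate 2 h RT; fluorescence intensity.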

[16] = molecular target: Peroxisome proliferator-activated receptor gamma (Homo sapiens) (UniProt P37231); assay: qHTS assay to identify small molecule antagonists of the peroxisome proliferator-activated receptor gamma (PPARg) signaling pathway (AID 743191; calls by dose curve; also: series mostly up to about 63 µM; nearly all actives have a fitted effect of over 30% in size)
Outline: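 GeneBLAzer PPARg UAS-bla HEK293H cells, 5 h post-plating, exposed to compounds 17 h at 37C. LiveBLAzer B/G FRET substrate added for 1 h at room temperature; beta-lactamase reporter read by fluorescence intensity.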

[17] = molecular target: Peroxisome proliferator-activated receptor gamma (Homo sapiens) (UniProt P37231); assay: qHTS assay to identify small molecule agonists of the peroxisome proliferator-activated receptor gamma (PPARg) signaling pathway (AID 743094; active = well fitted activation curve with a large enough effect in the signal ratio in the repeat runs, not every such curve was filed as active; the % refers to the signal ratio)
Outline: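 Reporter activation was scored by fluorescence of cleaved LiveBLAzer B/G substrate (1 h, room temperature) in PPARg-bla HEK293H cells previously treated 17 h at 37C with DMSO-dissolved compounds.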

[18] = molecular target: Bile acid receptor (Homo sapiens) (UniProt Q96RI1); assay: qHTS assay to identify small molecule antagonists of the farnesoid-X-receptor (FXR) signaling pathway (AID 743217; active = well fitted inhibition curve with a large enough effect in the signal ratio in the repeat runs, not every such curve was filed as active; the % refers to the signal ratio)
Outline: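 Screen of the Tox21 10K library in quantitative HTS format using FXR-UAS-bla HEK 293T reporter cells. Agonist chenodeoxycholic acid, 50 uM final, added with compounds; 16 h incubation at 37 °C; beta-lactamase FRET fluorescence measured.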

[19] = molecular target: Bile acid receptor (Homo sapiens) (UniProt Q96RI1); assay: qHTS assay to identify small molecule agonists of the farnesoid-X-receptor (FXR) signaling pathway (AID 743220; active = well fitted activation curve with a large enough effect in the signal ratio in the repeat runs, not every such curve was filed as active; the % refers to the signal ratio)
Outline: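 FXR-UAS-bla HEK 293T cells carrying a UAS-driven beta-lactamase reporter were plated for 5 h at 37C/5% CO2, then exposed to DMSO-dissolved Tox21 10K compounds for 16 h at 37C. A LiveBLAzer B/G FRET substrate was loaded for 2 h at room temperature before fluorescence reading.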

Measured: Potency

Peroxisome proliferator-activated receptor gamma (Homo sapiens), sequence (P37231 whole entry, looked up): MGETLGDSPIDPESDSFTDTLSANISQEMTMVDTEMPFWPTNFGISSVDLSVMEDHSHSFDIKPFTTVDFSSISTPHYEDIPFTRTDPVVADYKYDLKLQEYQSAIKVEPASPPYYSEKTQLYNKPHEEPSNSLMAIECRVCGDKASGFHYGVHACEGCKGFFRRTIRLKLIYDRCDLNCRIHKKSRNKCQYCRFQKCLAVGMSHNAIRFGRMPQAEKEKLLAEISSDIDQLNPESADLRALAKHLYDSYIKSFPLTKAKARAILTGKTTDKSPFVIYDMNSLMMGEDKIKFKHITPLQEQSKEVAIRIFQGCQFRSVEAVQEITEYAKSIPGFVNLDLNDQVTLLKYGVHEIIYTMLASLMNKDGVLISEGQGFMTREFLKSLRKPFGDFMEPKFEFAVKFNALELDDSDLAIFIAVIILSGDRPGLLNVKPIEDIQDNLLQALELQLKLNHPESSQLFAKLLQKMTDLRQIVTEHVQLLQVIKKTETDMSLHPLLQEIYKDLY
Vitamin D3 receptor (Homo sapiens), sequence (P11473 whole entry, looked up): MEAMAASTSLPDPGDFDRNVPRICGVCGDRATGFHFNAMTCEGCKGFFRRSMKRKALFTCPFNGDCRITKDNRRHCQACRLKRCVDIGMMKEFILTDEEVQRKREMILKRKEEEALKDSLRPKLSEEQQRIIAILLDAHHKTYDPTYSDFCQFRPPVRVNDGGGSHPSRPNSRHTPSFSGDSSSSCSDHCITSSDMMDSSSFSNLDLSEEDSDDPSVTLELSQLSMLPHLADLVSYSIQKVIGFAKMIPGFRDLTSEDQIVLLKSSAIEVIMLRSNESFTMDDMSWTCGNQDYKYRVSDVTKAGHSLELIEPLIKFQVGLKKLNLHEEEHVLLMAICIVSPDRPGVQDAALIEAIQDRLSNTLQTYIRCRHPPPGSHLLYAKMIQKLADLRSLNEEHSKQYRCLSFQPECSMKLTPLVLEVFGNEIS
Bile acid receptor (Homo sapiens), sequence (Q96RI1 whole entry, looked up): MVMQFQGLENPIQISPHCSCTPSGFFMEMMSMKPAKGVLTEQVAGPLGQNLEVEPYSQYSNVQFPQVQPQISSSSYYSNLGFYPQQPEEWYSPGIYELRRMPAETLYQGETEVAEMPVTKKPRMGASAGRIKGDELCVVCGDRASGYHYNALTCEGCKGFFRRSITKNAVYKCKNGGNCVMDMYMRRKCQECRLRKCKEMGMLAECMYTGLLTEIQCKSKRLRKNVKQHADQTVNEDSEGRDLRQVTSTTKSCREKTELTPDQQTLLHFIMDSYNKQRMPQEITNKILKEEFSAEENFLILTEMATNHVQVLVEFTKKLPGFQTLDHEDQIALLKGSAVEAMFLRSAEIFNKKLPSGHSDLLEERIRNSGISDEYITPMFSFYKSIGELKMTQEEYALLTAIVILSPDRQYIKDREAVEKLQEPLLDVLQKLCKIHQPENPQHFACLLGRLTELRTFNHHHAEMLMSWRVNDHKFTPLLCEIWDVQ
Peroxisome proliferator-activated receptor delta (Homo sapiens), sequence (Q03181 whole entry, looked up): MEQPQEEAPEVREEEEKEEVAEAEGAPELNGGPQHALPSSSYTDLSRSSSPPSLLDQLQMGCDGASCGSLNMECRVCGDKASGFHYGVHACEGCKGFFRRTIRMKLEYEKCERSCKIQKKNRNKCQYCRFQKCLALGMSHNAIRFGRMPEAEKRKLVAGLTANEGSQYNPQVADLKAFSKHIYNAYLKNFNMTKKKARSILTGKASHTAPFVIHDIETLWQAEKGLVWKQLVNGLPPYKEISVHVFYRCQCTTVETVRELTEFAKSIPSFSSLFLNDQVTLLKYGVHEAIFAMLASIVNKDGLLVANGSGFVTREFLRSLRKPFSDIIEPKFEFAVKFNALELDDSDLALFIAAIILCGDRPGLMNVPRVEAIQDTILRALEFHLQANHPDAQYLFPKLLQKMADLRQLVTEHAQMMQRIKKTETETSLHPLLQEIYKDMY

O=c1[nH]c2ccccc2c(=O)n1CCCl
inactive: [1] | [2] | [3] | [4] | [5] | [6] | [7] | [8] | [9] | [10] | [11] | [12] | [13]

COC(=O)[C@H]1[C@H]2C[C@@H]3c4[nH]c5cc(OC)ccc5c4CCN3C[C@H]2C[C@@H](OC(=O)COc2ccc(OC)cc2)[C@@H]1OC
inactive: [14] | [1] | [15] | [2] | [3] | [5] | [10] | [13]

CN(C)N=Nc1ccccc1
inactive: [14] | [15] | [2] | [3] | [4] | [5] | [6] | [7] | [8] | [9] | [10] | [11] | [12]

CC(C)CCCC(C)CCCC(C)CCCCC(C)CCCC(C)CCCC(C)C (stereo unspecified)
inactive: [14] | [15] | [2] | [3] | [4] | [5] | [6] | [7] | [9] | [10] | [11] | [12]

Cc1ccc(N)cc1[N+](=O)[O-]
inactive: [14] | [16] | [1] | [15] | [2] | [3] | [4] | [5] | [6] | [7] | [8] | [9] | [10] | [11] | [12] | [13]

c1ccc(CCCc2ccccn2)cc1
inactive: [14] | [17] | [16] | [2] | [3] | [4] | [5] | [7] | [18] | [9] | [19] | [10] | [11]

O=C1CC2(CCCC2)CC(=O)N1
inactive: [16] | [1] | [15] | [2] | [4] | [5] | [6] | [7] | [8] | [18] | [9] | [19] | [10] | [11] | [12] | [13]

CNC(=O)c1c(I)c(NC(=O)CCCCC(=O)Nc2c(I)c(C(=O)O)c(I)c(C(=O)NC)c2I)c(I)c(C(=O)O)c1I
inactive: [16] | [1] | [2] | [3] | [4] | [5] | [6] | [7] | [8] | [18] | [19] | [11] | [12] | [13]

Cc1c(C)n(CCN(C)C)c2ccc(C(=O)OCCN(C)C)cc12
inactive: [17] | [1] | [2] | [3] | [4] | [5] | [6] | [8] | [18] | [9] | [11] | [12] | [13]

Nc1ncnc2c1ncn2Cc1c(F)cccc1Cl
inactive: [16] | [1] | [2] | [3] | [4] | [5] | [6] | [9] | [12] | [13]

NC(=O)Nc1nc2ccccc2[nH]1
inactive: [14] | [17] | [1] | [2] | [3] | [5] | [6] | [7] | [18] | [9] | [19] | [10] | [11] | [12] | [13]

CC(=O)CCc1ccc(O)cc1
inactive: [14] | [16] | [1] | [15] | [2] | [4] | [5] | [6] | [7] | [8] | [9] | [10] | [11] | [13]

CCCCCCCCCCCCCCC
inactive: [14] | [15] | [2] | [4] | [5] | [6] | [7] | [9] | [10] | [11] | [13]

CCCCCCCCC=O
inactive: [14] | [15] | [2] | [3] | [4] | [6] | [7] | [10]
